# From PubChem BioAssay (NCI)
# The panel holds about 79,000 compounds, 15% with a hit somewhere; the sample as a whole holds those more often. Values without a mark were called inactive. Active and inactive are the calls of the source. Cut-off read from the data, not from the text of the source: active = growth inhibition above about 70%; inactive = the rest.
# Experiment: NCI Yeast Anticancer Drug Screen. Data for the cln2 rad14 strain (AID 165);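 note: 0% = growth equal to vehicle treated cultures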
# Settings: S. cerevisiae cln2 rad14 strain, at 50.0 µM, stronger effect = higher value
# Outline: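 Yeast carrying cln2 and rad14 alterations (cell cycle control and DNA damage repair) were exposed to compounds. Growth inhibition was measured against vehicle-treated controls.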
row,Structure (SMILES),growth inhibition
1,C=CCOc1ccc(/C=N/NC(N)=S)cc1,58.2%
2,Fc1ccc2[nH]ccc2c1,34.4%
3,C=C1C(=O)[C@]23C[C@H]1CC[C@H]2[C@@]12CO[C@@H](O)[C@@H]1C(C)(C)[C@@H](O)C[C@@H]2OC3=O,67.2%
4,N#Cc1ccc([N+](=O)[O-])cc1C#N,97.6% (active)
5,N=C(N)c1ccc(Oc2ccc(Oc3ccc(C(=N)N)cc3)cc2)cc1,64.6%
6,CCC=Nc1c(O)cc(-c2ccccc2)n(C)c1=O,16.3%
7,COc1ccc(CN2CCCN(Cc3ccc(OC)cc3OC)C2c2cc(Cl)ccc2O)c(OC)c1,15.7%
8,CCN(CC)c1ccc(/C=C2/C[N+](C)(C)C/C(=C/c3ccc(N(CC)CC)cc3)C2=O)cc1,76.5% (active)
9,O=P1(Cc2ccccc2)c2ccccc2-c2ccccc21,89.4% (active)
10,CN(C)CCCNc1cc(O)c2c(c1O)C(=O)c1ccccc1C2=O,94.8% (active)
11,CCCCC#CC(=O)OCCCCC,25.1%
12,CCCCCCN(CCCCCC)CCC(=O)c1ccc2cc(Cl)c3ccccc3c2c1,31.8%
13,CC(C)C1=C2CCC3(C)C(CCC4C5C6OCC5(CCC6(C)C)CCC43C)C2(C)CC1 (stereo unspecified),83.7% (active)
14,O=C(CC(O)(CC(=O)OCc1ccccc1)C(=O)OCc1ccccc1)OCc1ccccc1,98.2% (active)
15,CCc1c(C)[nH]c2c([N+](=O)[O-])cccc12,94.5% (active)
16,CSc1ncc2c(n1)-c1ccccc1OC2NC1CC1 (stereo unspecified),-2.85%
